Assay results taken from PubChem BioAssay (NCI).
Values joined by “and” are separate entries in the source; they are usually repeats but may differ in a detail not shown here. Identical values can stand only once. The panel holds about 83,000 compounds, 20% with a hit somewhere; the sample as a whole holds those more often.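 How to read the values: 0–100, growth inhibition (40 = 60% inhibited); 0, no net growth; -100 to 0, cell death (-40 = 40% of starting cells died; -100 = all dead).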 Active and inactive are the calls of the source. The calls were made as follows: active = growth percent below 10; inactive = the rest.

Legend:
Test in all cases: NCI-60 one-dose screen, 48 h (100 = growth as untreated, 0 = no growth, -100 = all killed)
Conditions in all cases: 10 µM unless noted
HCT-15 colon = test system: HCT-15 colon
HT29 colon = test system: HT29 colon
SNB-75 CNS = test system: SNB-75 CNS
SNB-19 CNS = test system: SNB-19 CNS
U251 CNS = test system: U251 CNS
PC-3 prostate = test system: PC-3 prostate
SK-MEL-5 melanoma = test system: SK-MEL-5 melanoma
UACC-62 melanoma = test system: UACC-62 melanoma
LOX IMVI melanoma = test system: LOX IMVI melanoma
SK-MEL-28 melanoma = test system: SK-MEL-28 melanoma

Measured: growth

C=C(c1ccc(C(=O)O)cc1)c1cc2c(cc1C)C(C)(C)CCC2(C)C
inactive: HCT-15 colon 74.7% and 65.1% | HT29 colon 93.2% and 62.7% | SNB-75 CNS 94.9% and 82.7% | SNB-19 CNS 75.2% and 79.6% | U251 CNS 84.1% and 62.8% | PC-3 prostate 68.9% | SK-MEL-5 melanoma 83% and 76.6% | UACC-62 melanoma 74.3% and 58.7% | LOX IMVI melanoma 80.2% and 81.8% | SK-MEL-28 melanoma 137% and 72.9%

COc1ccc2c(c1)c(C(=O)c1nc(-c3cn(C)c4ccccc34)no1)cn2C
inactive: HCT-15 colon 82.9% | HT29 colon 88.8% | SNB-75 CNS 108% | SNB-19 CNS 92.8% | U251 CNS 101% | PC-3 prostate 83.8% | SK-MEL-5 melanoma 82.2% | UACC-62 melanoma 76.6% | LOX IMVI melanoma 103% | SK-MEL-28 melanoma 93.4%

COC(=O)c1nc(-c2ccc(C)cc2)oc1Sc1ccc(C)cc1
inactive: HCT-15 colon 86.8% | HT29 colon 102% | SNB-75 CNS 79.3% | SNB-19 CNS 101% | U251 CNS 94.3% | PC-3 prostate 78.4% | SK-MEL-5 melanoma 105% | UACC-62 melanoma 76.9% | LOX IMVI melanoma 93.5% | SK-MEL-28 melanoma 106%

O=C(/C=C/c1cccs1)Nc1ncc(Cc2ccc(Cl)c(Cl)c2)s1
inactive: HCT-15 colon 28.9% | HT29 colon 24.2% | SNB-75 CNS 64% | SNB-19 CNS 71.1% | U251 CNS 59% | PC-3 prostate 77.6% | SK-MEL-5 melanoma 41.6% | UACC-62 melanoma 17.6% | LOX IMVI melanoma 23.3% | SK-MEL-28 melanoma 63.6%

COc1ccc(Cl)cc1Nc1nc(C(F)(F)F)ccc1C(=O)N/N=C/c1ccc(N(C)C)cc1
inactive: HCT-15 colon 87.3% | HT29 colon 107% | SNB-75 CNS 88.8% | SNB-19 CNS 86% | U251 CNS 92.6% | PC-3 prostate 97.3% | SK-MEL-5 melanoma 95.6% | UACC-62 melanoma 102% | LOX IMVI melanoma 95.2% | SK-MEL-28 melanoma 88.2%

CN(C)C(=O)c1cc2cnc(Nc3ccc(-c4csc5c(=S)cc(N6CCOCC6)oc45)cc3)nc2n1C1CCCC1
active: HCT-15 colon 7.32% | HT29 colon 5% | SNB-75 CNS -37.4% | U251 CNS 7.08% | PC-3 prostate -4.89% | SK-MEL-5 melanoma -30.4% | UACC-62 melanoma -35.8% | LOX IMVI melanoma -39.8% | SK-MEL-28 melanoma 9.77%
inactive: SNB-19 CNS 10.6%

CC(=O)Nc1c(I)c(NC(C)=O)c(I)c(C(=O)O)c1I
inactive: HCT-15 colon 98.5% and 131% | HT29 colon 108% and 118% | SNB-75 CNS 82% and 124% | SNB-19 CNS 107% | U251 CNS 102% and 106% | PC-3 prostate 88.2% and 101% | SK-MEL-5 melanoma 103% and 105% | UACC-62 melanoma 105% and 119% | LOX IMVI melanoma 95.8% and 111% | SK-MEL-28 melanoma 115% and 108%

O=C(Nc1ccc2ccccc2c1)c1cc2ccccc2cc1O
inactive: HCT-15 colon 85.9% | HT29 colon 98.9% | SNB-75 CNS 103% | SNB-19 CNS 97.9% | U251 CNS 87.2% | PC-3 prostate 78% | SK-MEL-5 melanoma 86.7% | UACC-62 melanoma 72.5% | LOX IMVI melanoma 94.4% | SK-MEL-28 melanoma 89.1%

CCNC(=O)Nc1ncccc1OCc1ccc(F)cc1
inactive: HCT-15 colon 99.7% | HT29 colon 95.5% | SNB-75 CNS 102% | SNB-19 CNS 102% | U251 CNS 96.8% | PC-3 prostate 103% | SK-MEL-5 melanoma 101% | UACC-62 melanoma 94.6% | LOX IMVI melanoma 94.6% | SK-MEL-28 melanoma 113%

Cc1ccc(C(=O)Nc2nc3c(s2)CN(Cc2ccccc2)CC3)cn1
inactive: HCT-15 colon 49.5% | HT29 colon 59.1% | SNB-75 CNS 66.9% | SNB-19 CNS 92.3% | U251 CNS 92.9% | PC-3 prostate 74.1% | SK-MEL-5 melanoma 79.3% | UACC-62 melanoma 74.5% | LOX IMVI melanoma 87% | SK-MEL-28 melanoma 94.3%

Cc1ccc(-c2nc(C#N)c(S(=O)(=O)N(C)C)o2)cc1
inactive: HCT-15 colon 19.7% | HT29 colon 97.7% | SNB-75 CNS 83.7% | SNB-19 CNS 98.2% | U251 CNS 93.3% | PC-3 prostate 103% | SK-MEL-5 melanoma 92.5% | UACC-62 melanoma 97.5% | LOX IMVI melanoma 49.8% | SK-MEL-28 melanoma 102%

COc1cc2cc(NCc3ccncc3)nc(C)c2cc1OC
inactive: HCT-15 colon 82.9% | HT29 colon 91.6% | SNB-75 CNS 97% | SNB-19 CNS 93.8% | U251 CNS 78.5% | PC-3 prostate 77.8% | SK-MEL-5 melanoma 95.2% | UACC-62 melanoma 97.8% | LOX IMVI melanoma 88% | SK-MEL-28 melanoma 99.2%

CC(=O)c1nn(-c2ccccc2)/c(=N/N=Cc2cn(-c3ccccc3)nc2-c2cc3ccccc3oc2=O)s1
inactive: HCT-15 colon 98.1% | HT29 colon 109% | SNB-75 CNS 104% | SNB-19 CNS 103% | U251 CNS 91.6% | PC-3 prostate 101% | SK-MEL-5 melanoma 101% | UACC-62 melanoma 92.9% | LOX IMVI melanoma 98.9% | SK-MEL-28 melanoma 111%

COc1cc(-c2nc(SCCC(C)C)nc(Nc3ccc(F)cc3)c2C#N)cc(OC)c1OC
inactive: HCT-15 colon 88.8% | HT29 colon 55% | SNB-75 CNS 30.8% | SNB-19 CNS 45.5% | U251 CNS 29.7% | PC-3 prostate 75.9% | SK-MEL-5 melanoma 97.6% | UACC-62 melanoma 80.5% | LOX IMVI melanoma 79.2% | SK-MEL-28 melanoma 104%

CN1CCN(c2ccc(Nc3ncc(C(N)=O)c(NCCCNC(=O)C4CCC4)n3)cc2)CC1
inactive: HCT-15 colon 111% | HT29 colon 44.4% | SNB-75 CNS 67.7% | SNB-19 CNS 63.9% | U251 CNS 67% | PC-3 prostate 77.6% | SK-MEL-5 melanoma 92.3% | UACC-62 melanoma 108% | LOX IMVI melanoma 64.8% | SK-MEL-28 melanoma 103%

O=Nc1c(O)ccc2ccccc12
6.57% (active) and 72.4% (inactive): PC-3 prostate
3.68% (active) and 73.6% (inactive): LOX IMVI melanoma
inactive: HCT-15 colon 43% and 103% | HT29 colon 24.7% and 109% | SNB-75 CNS 114% | SNB-19 CNS 105% and 106% | U251 CNS 99.4% | SK-MEL-5 melanoma 80.9% and 82.8% | UACC-62 melanoma 21.2% and 87.4% | SK-MEL-28 melanoma 83% and 102%

COc1ccc(Cn2cc(C(=O)Nc3cccnc3Nc3ccccc3)nn2)cc1
inactive: HCT-15 colon 94.8% | HT29 colon 106% | SNB-75 CNS 89.2% | SNB-19 CNS 93.3% | U251 CNS 99.5% | PC-3 prostate 91% | SK-MEL-5 melanoma 90.2% | UACC-62 melanoma 83.2% | LOX IMVI melanoma 92% | SK-MEL-28 melanoma 113%

O=C(Nc1ncc(Cc2cccc(C(F)(F)F)c2)s1)c1ccc(-n2cnnn2)cc1
inactive: HCT-15 colon 38.7% | HT29 colon 62% | SNB-75 CNS 83.4% | SNB-19 CNS 59.7% | U251 CNS 64.4% | PC-3 prostate 54.1% | SK-MEL-5 melanoma 37.8% | UACC-62 melanoma 19.8% | LOX IMVI melanoma 46.6% | SK-MEL-28 melanoma 52.7%

COc1ccc(Nc2ncnc3ccc(-c4cncc(NS(C)(=O)=O)c4)cc23)cc1Cl
inactive: HCT-15 colon 63.3% | HT29 colon 23.1% | SNB-75 CNS 26.7% | SNB-19 CNS 42.2% | U251 CNS 12% | PC-3 prostate 30% | UACC-62 melanoma 31.8% | LOX IMVI melanoma 15.7% | SK-MEL-28 melanoma 42.4%
active: SK-MEL-5 melanoma -60.5%

COC(=O)/C=C1/SC(N2N=C(c3cccs3)CC2c2ccc(F)cc2)=NC1=O (stereo not given)
inactive: HT29 colon 13.3% | SNB-75 CNS 48% | SNB-19 CNS 76.4% | U251 CNS 22.1% | PC-3 prostate 64.5% | SK-MEL-5 melanoma 54.1% | UACC-62 melanoma 56.8% | SK-MEL-28 melanoma 43.8%
active: HCT-15 colon -9.66% | LOX IMVI melanoma -46.5%

COc1cc(CNC(=O)CCCC/C=C/C(C)C)ccc1O
inactive: HCT-15 colon 104% and 96.9% | HT29 colon 104% | SNB-75 CNS 93% and 100% | SNB-19 CNS 90.9% and 104% | U251 CNS 101% and 98% | PC-3 prostate 86.6% and 88.1% | SK-MEL-5 melanoma 97.8% and 97.5% | UACC-62 melanoma 96.6% and 104% | LOX IMVI melanoma 89% and 86.9% | SK-MEL-28 melanoma 116% and 112%

COc1ccc(/C=N\Nc2nc(SCC(C)C)nc(-c3ccc(OC)cc3)c2C#N)cc1
active: SNB-75 CNS -23.3% | U251 CNS -7.88%
inactive: HCT-15 colon 71% | HT29 colon 56.4% | SNB-19 CNS 31% | PC-3 prostate 53.6% | SK-MEL-5 melanoma 77.2% | UACC-62 melanoma 86.1% | LOX IMVI melanoma 31.9% | SK-MEL-28 melanoma 101%
